From PubChem BioAssay
Only some compounds are listed: those with a hit (about 4.2% of all), similar ones and a draw of the others.
hgDAF-12 ag = hgDAF-12 agonism, primary luciferase screen; actives 1.8% (n = 370,000); AID 687014; activation, % at 6.8 µM; HEK293 GAL4-hgDAF12 UAS-luciferase reporter, agonist luminescence; normalized to butyrate control;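 active means activation above a cutoff set at the mean of all screened compounds plus 3 SD, cut at about 10% in these data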;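 further: 0% = DMSO wells and 100% = sodium butyrate wells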
DAX1 inh = blocks DAX1 repression of SF-1 activated StAR promoter. HEK293T StAR-luciferase reporter, SF-1/DAX-1 repression relief. inhibition, % at 6.8 µM. actives 1.1% (n = 370,000);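 active means inhibition above the mean over all tested compounds plus 3 SD, cut at about 3.6% in these data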;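 further: 0% = DAX-1 cells with DMSO and 100% = cells lacking DAX-1 with DMSO; higher inhibition means more luminescence from relief of DAX-1 repression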
esBAF inh = inhibitors of esBAF chromatin remodeling in mouse ES cells; Bmi1-luciferase knock-in reporter, 24 h; 100% = twice the neutral-well signal; reporter increase, % at 12.5 µM; actives 2% (n = 350,000); AID 602393; in the data active means activation above about 40%; inconclusive means no clear call, values can overlap the other calls;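 further: 0% = median of the plate's neutral control wells and 100% = double that signal; a rise in the Bmi1 reporter signal indicates esBAF inhibition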
ssDAF12 agonist = activates DAF-12 receptor from parasite S. stercoralis | HEK293 ssDAF-12/GRIP1 lit1-tk-luc reporter, luminescence; % of 3 µM dafachronic acid response | actives 1% (n = 370,000) | AID 652126 | activation, % at 6.8 µM;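 active means activation above the mean over all tested compounds plus 3 SD, cut at about 0.9% in these data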;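 further: 0% = DMSO-only wells and 100% = 3 µM delta7-dafachronic acid wells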
Wnt bcat act = activators of Wnt/beta-catenin signaling | Wnt/beta-catenin reporter cell assay, activator, plate reader | activation, % at 9.35 µM | actives 1.2% (n = 300,000) | AID 743398; in the data active means activation above about 30%, passing the limit was not always enough; inconclusive means no clear call, values can overlap the other calls;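 further: 0% = neutral control wells and 100% = positive control wells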
hcDAF12 agonist = activates DAF-12 receptor from parasite H. contortus | HEK293 hcDAF-12 lit1-tk-luc reporter, luminescence; 0% DMSO, 100% Δ7-dafachronic acid | activation, % at 6.8 µM | actives 1.4% (n = 370,000) | AID 652067;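 active means activation above the mean of all tested compounds plus 3 SD, cut at about 5.5% in these data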;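 further: 100% = response to 3 µM Δ7-dafachronic acid high control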
The depositor's hits bear a star; ? = inconclusive; . = no result shown; ! = not confirmed by another sample.

SMILES | hgDAF-12 ag | DAX1 inh | esBAF inh | ssDAF12 agonist | Wnt bcat act | hcDAF12 agonist
COC(=O)C[C@@H]1C[C@@H]2c3cc(NS(=O)(=O)c4ccc(OC)cc4)ccc3O[C@@H]2[C@H](CO)O1 | . | . | 1 | . | . | .
COc1ccc(-c2cc(C(=O)Nc3cc(OC)cc(C(=O)Nc4cccc(C(F)(F)F)c4)c3)[nH]n2)cc1 | 3 | 0 | 48*! | 0 | -2 | 2
Cc1noc(C)c1S(=O)(=O)N(C)C[C@H]1Oc2ccc(NS(=O)(=O)c3ccccc3)cc2CC(=O)N([C@@H](C)CO)C[C@H]1C | . | . | -7 | . | . | .
COc1cc2ccccc2cc1C(=O)Nc1ccc(Cc2ccncc2)cc1 | 1 | -3 | -4 | -2 | . | 0
Cn1c(C(=O)NCc2ccccc2)cc2oc3ccccc3c21 | -4 | 0 | 59* | -1 | 10 | -3
C#CCSc1nnc(-c2ccc(OC)cc2)o1 | 11* | 2 | 43* | 0 | 38* | 3
Cc1ccc2nc(SCC3CCCCO3)[nH]c2c1 (stereo unspecified) | 12* | 3 | -56 | 0 | 21 | 5
C[C@@H]1CN([C@@H](C)CO)C(=O)c2cccc(NC(=O)C3CCOCC3)c2O[C@@H]1CN(C)S(=O)(=O)c1ccc(Cl)cc1 | . | . | 1 | . | . | .
CCOC(=O)c1c(NC(=O)c2cc(C)oc2C)sc(C(=O)Nc2ccc(Cl)cc2)c1C | 4 | 1 | ? | 0 | 42* | 0
Cc1ccc(-c2ccc3c(c2)O[C@@H](CN(C)C(=O)C2CC2)[C@H](C)CN([C@H](C)CO)S3(=O)=O)cc1 | . | . | -2 | . | . | .
Cc1nc(C)c(-c2csc(Nc3ccc(F)cc3)n2)s1 | 7 | -1 | . | -1 | 34* | 3
O=C(C[C@@H]1C=C[C@@H](NS(=O)(=O)c2ccccc2)[C@@H](CO)O1)NCc1ccncn1 | . | . | -3 | . | . | .
O=[N+]([O-])c1cccc(-c2cn(-c3ccccc3)c(=S)[nH]2)c1 | 1 | -1 | 12 | -1 | 13 | 0
CC(=O)Nc1ccc(C(=O)NCC(c2ccco2)N(C)C)cc1 (stereo unspecified) | -1 | 0 | . | -1 | 1 | 0
Cc1ccnc(NC(=O)Nc2ccc3c(c2)N(C)C(=O)CS3)c1 | 10* | 2 | . | -1 | 24 | 0
CC(=O)Nc1cccc(OCC(=O)Nc2sccc2C(N)=O)c1 | 12* | 2 | 20 | 0 | ? | 3
O=C(NN=C1CCN(Cc2ccccc2)CC1)c1ccccc1 | 11* | 1 | . | 0 | 2 | 2
CC(=O)c1ccc(-c2ccc(C(=O)NCC(c3ccco3)N(C)C)o2)cc1 (stereo unspecified) | 9 | 2 | 80* | -1 | 1 | 3
Cn1ccnc1SCc1cn2cc(Br)ccc2n1 | 8 | 1 | -68 | 1.2* | . | 3
Oc1ccccc1C=NNC(=S)Nc1ccc(F)cc1 | -3 | -3 | -1 | -1 | 12 | 0
CSc1ncccc1C(=O)Nc1nc2ccc(S(C)(=O)=O)cc2s1 | 5 | -2 | 20 | -1 | 1 | 1
CCn1c(/C=C/c2ccccc2Cl)nc2ccccc2c1=O | 2 | 0 | 34 | -1 | 15 | -1
Cc1cc(C(=O)OCC(=O)NC(C)c2ccccc2)c(C)o1 (stereo unspecified) | -2 | -1 | 5 | -1 | -2 | -2
C[C@@H]1CN([C@H](C)CO)C(=O)c2cc(NC(=O)Nc3ccc4c(c3)OCO4)ccc2O[C@@H](C)CCCCO[C@H]1CN(C)S(=O)(=O)c1cn(C)cn1 | . | . | 58* | . | . | .
CCCc1ccc(OCc2ccc(C(=O)N3CCSCC3)o2)cc1 | 8 | 2 | 47* | 0 | 12 | 2
SMILES | hgDAF-12 ag | DAX1 inh | esBAF inh | ssDAF12 agonist | Wnt bcat act | hcDAF12 agonist
Cc1ccc(/C=N/NC(=S)N2CCOCC2)cc1 | 12* | 2 | . | 0 | . | 4
O=C1CCC(/C=C/c2ccccc2)=NN1 | 3 | 1 | . | -1 | -1 | 0
O=C1c2ccccc2NC(c2ccccc2)N1Cc1ccco1 (stereo unspecified) | -3 | -1 | 62* | -2 | . | -2
C[C@@H]1CN([C@@H](C)CO)C(=O)Cc2cc(NS(=O)(=O)c3cccs3)ccc2O[C@@H]1CN(C)Cc1ccc(Oc2ccccc2)cc1 | . | . | 1 | . | . | .
CC1=NN(C(N)=S)C(=O)C1N=Nc1ccc([N+](=O)[O-])cc1 (stereo unspecified) | . | . | 76* | . | . | .
C[C@@H]1CCCCO[C@@H](CN(C)C(=O)Nc2ccc3c(c2)OCO3)[C@H](C)CN([C@@H](C)CO)C(=O)c2cc(NC(=O)c3ccccc3)ccc2O1 | . | . | 33 | . | . | .
CCOC(=O)c1ccc(-n2c(C)nc3ccc(Br)cc3c2=O)cc1 | 1 | 0 | 3 | 2.7* | 1 | 2
Cc1cc(Cl)ccc1OCCCC(=O)NO | 12* | -1 | -16 | -1 | . | -2
O=C(CCN1CCCCC1)N[C@@H]1CC[C@@H](CCNS(=O)(=O)c2ccc(F)cc2)O[C@H]1CO | . | . | -3 | . | . | .
O=C(CSc1nnc(NC(=O)c2ccc3c(c2)OCO3)s1)NCc1ccco1 | 13* | 2 | . | 0 | 11 | 5.9*
Cc1ccc(C(=O)Nc2sc3c(c2C#N)CCCCC3)cc1C | 6 | 1 | . | -1 | . | 3
CSc1ccc(-c2nnn(Cc3ccccn3)n2)cc1 | 12* | 2 | 51* | 0 | -1 | 0
O=c1oc2cc(Cl)ccc2n1CSc1nc2ccccc2s1 | 12* | 3 | . | 1 | . | 6.5*
C/C(N)=C(/C#N)C(=O)CSc1nn(-c2ccc(Cl)cc2)c(=S)s1 | 10* | 2 | . | -1 | 4 | 0
C[C@H]1CN([C@@H](C)CO)S(=O)(=O)c2ccc(C3=CCCCC3)cc2O[C@H]1CN(C)C(=O)C1CCCCC1 | . | . | 2 | . | . | .
CCN1[C@H](C(=O)NCc2ccccc2)[C@@H](CO)[C@@H]2Cn3c(ccc(-c4ccccc4)c3=O)[C@@H]21 | . | . | -2 | . | . | .
Cc1cc(N/N=C(/CCC(=O)O)C(=O)O)nc2ccccc12 | 2 | 0 | . | -1 | -2 | 1
C[C@@H]1CN([C@H](C)CO)C(=O)c2cccc(NS(=O)(=O)c3ccccc3)c2O[C@H]1CN(C)C(=O)Nc1ccc2c(c1)OCO2 | . | . | 12 | . | . | .
COc1ccnc(CS(=O)c2nc3cc(C(O)(F)F)ccc3[nH]2)c1OC (stereo unspecified) | 3 | 0 | -6 | 0 | 0 | 6.1*
CCOC(=O)c1ccc(N2N=C(C)/C(=C/C=C/c3ccco3)C2=O)cc1 | 1 | 0 | 14 | -1 | . | 1
CCCCN(C)C(=O)c1cc2cc3ccc(OC)cc3nc2o1 | 4 | 1 | ? | 0 | 1 | 2
COCCN1CCN(c2c(C)c(C)nc3cc(-c4cccc(OC)c4)nn23)CC1 | 6 | 1 | 52* | -1 | 29 | 3
O=C(NNC(=O)c1cc(-c2ccncc2)nc2ccccc12)c1cccc(Cl)c1 | 3 | 1 | 16 | 2.6* | -1 | 3
Cc1ccc(Cl)cc1N1CCN(C(=O)c2cc3c(=O)n(C)c4ccccc4c3n2C)CC1 | -1 | 0 | 5 | -1 | -2 | -2
Nc1cccc(Oc2ccc3c(c2)C(=O)N(CC2CCCO2)C3=O)c1 (stereo unspecified) | 11* | 0 | 50* | -1 | 15 | 4
COc1ccc(-c2cc3ccccc3oc2=O)cc1 | 13* | 2 | . | 0 | -1 | 5
